Among the data in PubChem BioAssay (NCI) are growth values, retold here.

Common to all, as to experiment: NCI-60 one-dose screen, 48 h (100 = growth as untreated, 0 = no growth, -100 = all killed)
The test system of one experiment is NCI-H23 lung. Conditions: 10 µM unless noted.
For the next experiment, the system named is NCI-H226 lung. The note with it: 10 µM unless noted.
A further experiment deals with NCI-H322M lung. The note with it: 10 µM unless noted.
The test system of a further experiment is HOP-62 NSCLC. The note with it: 10 µM unless noted.
In another experiment the test system is NCI-H460 lung. Conditions: 10 µM unless noted.
The test system of a further experiment is HOP-92 NSCLC. The note with it: 10 µM.
A further experiment deals with NCI-H522 lung. The note with it: 10 µM unless noted.
The next experiment deals with A549/ATCC NSCLC. The note with it: 10 µM unless noted.
A further experiment deals with 786-0 renal. Conditions: 10 µM unless noted.
The next experiment has as its system COLO 205 colon. The note with it: 10 µM unless noted.
A further experiment has as its system DU-145 prostate. Conditions: 10 µM unless noted.
In the next experiment the test system is K-562 leukemia. Conditions: 10 µM unless noted.
For another experiment, the system named is MALME-3M melanoma. The note with it: 10 µM unless noted.
In the next experiment the test system is MDA-MB-231 breast. The note with it: 10 µM unless noted.
The test system of another experiment is SF-268 CNS. Conditions: 10 µM unless noted.
Another experiment has as its system SF-295 CNS. The note with it: 10 µM unless noted.
For another experiment, the system named is SF-539 CNS. Conditions: 10 µM unless noted.
The subject of a further experiment is UACC-257 melanoma. Conditions: 10 µM unless noted.

Compounds without any hit were thinned out: in the full panel of roughly 83,000, 20% have a hit.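 For each line, cells grew in 96-well plates with the test compound present at a single concentration for 48 hours.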 Unmarked numbers belong to inactive results. The source made the active and inactive calls. How the source made its calls: active means growth percent below 10; inactive means the rest.

Take `CC1(C)CC[C@]23CC[C@]4(C)[C@H](CC[C@@H]5[C@@]6(C)CCCN(CO)C(C)(C)[C@@H]6CC[C@]54C)[C@H]2[C@H]1OC3`: the growth in the experiment with NCI-H23 lung is 86.4%; with NCI-H226 lung, 94.8%; in the experiment with NCI-H322M lung, 71.9%; with HOP-62 NSCLC, 98.9%; in the experiment with NCI-H460 lung, 1.75% (active); in the experiment with HOP-92 NSCLC it was 77.5%. The growth is 94.9% with NCI-H522 lung; 76.8% with A549/ATCC NSCLC; 83.8% with 786-0 renal; 0.57% (active) with COLO 205 colon; 50.7% with DU-145 prostate; 2.86% (active) in the experiment on K-562 leukemia. The growth in the experiment with MALME-3M melanoma is 101%; in the experiment with MDA-MB-231 breast it was 65.9%; in the experiment on SF-268 CNS it was 97.5%; in the experiment with SF-295 CNS it was 112%; in the experiment on SF-539 CNS, 84.6%; with UACC-257 melanoma, 110%.

Take `O=C(O)c1ccc(-n2cc(CNc3cc(F)c(F)c(F)c3)c(-c3cccc(F)c3)n2)cc1`: the growth in the experiment on NCI-H23 lung was 84.9%; with NCI-H226 lung it was 93.9%; in the experiment on NCI-H322M lung, 97.2%; in the experiment on HOP-62 NSCLC, 114%; in the experiment with NCI-H460 lung it was 98.8%; with HOP-92 NSCLC it was 104%. For the same compound, the growth was 91.5% with NCI-H522 lung; 77.2% in the experiment with A549/ATCC NSCLC; 112% in the experiment with 786-0 renal; 126% in the experiment with COLO 205 colon; 101% with DU-145 prostate; 84.3% with K-562 leukemia. In addition, the growth is 67.2% in the experiment with MALME-3M melanoma; 94.4% in the experiment on MDA-MB-231 breast; 106% with SF-268 CNS; 37.1% with SF-295 CNS; 97.1% in the experiment with SF-539 CNS; 95.1% in the experiment on UACC-257 melanoma.

Take `Oc1cccc2ccc(-c3nnc(SCc4ccc(O)c5ncccc45)o3)nc12`: the growth is 3.67% (active) with NCI-H23 lung; 35.2% with NCI-H226 lung; 39.9% in the experiment with NCI-H322M lung; 25.8% with HOP-62 NSCLC; 1.33% (active) in the experiment on NCI-H460 lung; -16% (active) with HOP-92 NSCLC. The growth in the experiment on NCI-H522 lung is 11.2%; in the experiment on A549/ATCC NSCLC, 15.9%; in the experiment with 786-0 renal, 21.1%; in the experiment on COLO 205 colon it was 31.7%; with DU-145 prostate, 22.1%; in the experiment with K-562 leukemia, 14.6%. Moreover, the growth is -3.31% (active) with MALME-3M melanoma; 26.6% in the experiment with MDA-MB-231 breast; 23.4% in the experiment with SF-268 CNS; 3.94% (active) in the experiment with SF-295 CNS; 14.5% in the experiment with SF-539 CNS; 0.0475% (active) in the experiment with UACC-257 melanoma.

For the compound `CCn1c(SCC(=O)Nc2cccc(C(=O)/C=C/c3ccc(C)cc3)c2)nc2ccccc2c1=O`, the growth in the experiment on NCI-H23 lung is 76.9%; with NCI-H226 lung, 73.4%; in the experiment on NCI-H322M lung, 86.7%; in the experiment with HOP-62 NSCLC, 108%; with NCI-H460 lung it was 98.2%; with HOP-92 NSCLC, 77.7%. The growth with NCI-H522 lung was 81.1%; with A549/ATCC NSCLC, 68%; in the experiment on 786-0 renal it was 93.6%; in the experiment on COLO 205 colon, 122%; in the experiment with DU-145 prostate, 77.2%; in the experiment on K-562 leukemia, 55.4%. Also, the growth is 103% in the experiment on MALME-3M melanoma; 92.1% in the experiment with MDA-MB-231 breast; 87.2% in the experiment on SF-268 CNS; 104% in the experiment with SF-295 CNS; 86.5% in the experiment with SF-539 CNS; 105% in the experiment on UACC-257 melanoma.

For the compound `CCOC(=O)c1c(NC(=O)c2ccccc2C(F)(F)F)sc2c1CCC(=O)C2`, the growth is 23.3% in the experiment with NCI-H23 lung; 60.8% in the experiment with NCI-H226 lung; 113% in the experiment with NCI-H322M lung; 64.8% in the experiment on HOP-62 NSCLC; 33.3% with NCI-H460 lung; 40.1% in the experiment with HOP-92 NSCLC. In addition, the growth is 5.03% (active) in the experiment on NCI-H522 lung; 97.5% in the experiment with A549/ATCC NSCLC; 104% in the experiment with 786-0 renal; 56.7% in the experiment with COLO 205 colon; 95.3% with DU-145 prostate; 12.8% in the experiment with K-562 leukemia. Besides, the growth in the experiment on MALME-3M melanoma is 73%; in the experiment on MDA-MB-231 breast, 15.2%; in the experiment on SF-268 CNS it was 22.9%; with SF-295 CNS, 41.6%; with SF-539 CNS it was -6.66% (active); with UACC-257 melanoma, 98.9%.

Take `Cc1ccc(NC(=S)NNC(=S)Nc2ccc(C)cc2)cc1`: the growth in the experiment on NCI-H23 lung is 95.2%; with NCI-H226 lung, 103%; in the experiment with NCI-H322M lung it was 96.7%; with HOP-62 NSCLC, 97.8%; with NCI-H460 lung it was 112%; with HOP-92 NSCLC, 93.1%. The growth in the experiment with NCI-H522 lung was 93.4%; in the experiment on A549/ATCC NSCLC, 105%; in the experiment with 786-0 renal it was 89.6%; in the experiment with COLO 205 colon it was 115%; with DU-145 prostate it was 106%; in the experiment with K-562 leukemia it was 96.6%. Besides, the growth in the experiment on MALME-3M melanoma is 103%; in the experiment with MDA-MB-231 breast, 106%; in the experiment on SF-268 CNS, 108%; in the experiment on SF-295 CNS it was 102%; in the experiment on SF-539 CNS, 110%; in the experiment on UACC-257 melanoma, 117%.

As for `CN1CCN(Cc2ccc(NC(=O)c3cncc(C#Cc4cnc5ccc(OCC(C)(C)O)nn45)c3)cc2C(F)(F)F)CC1`, the growth in the experiment on NCI-H23 lung was -58.4% (active); in the experiment on NCI-H226 lung, -64.1% (active); with NCI-H322M lung, -22.5% (active); with HOP-62 NSCLC, -9.7% (active); in the experiment on NCI-H460 lung, -73.9% (active); in the experiment with HOP-92 NSCLC it was -18.6% (active). Moreover, the growth in the experiment with NCI-H522 lung was -35.3% (active); in the experiment on A549/ATCC NSCLC, -45.3% (active); in the experiment with 786-0 renal, -62.3% (active); with COLO 205 colon, -70% (active); in the experiment with DU-145 prostate it was -36.8% (active); in the experiment with K-562 leukemia, 8.57% (active). In addition, the growth in the experiment with MALME-3M melanoma was -67.6% (active); in the experiment with MDA-MB-231 breast, -11.1% (active); in the experiment with SF-268 CNS it was -50.4% (active); with SF-295 CNS, -2.58% (active); with SF-539 CNS it was -83.1% (active); with UACC-257 melanoma, -16.8% (active).

Take `COc1ccc(Oc2ccc(/C=N/NC(=O)CSc3nc4ccccc4c(=O)n3-c3ccc(Cl)cc3)cc2)cc1`: the growth in the experiment with NCI-H23 lung is 41.6%; in the experiment on NCI-H226 lung it was 79.7%; in the experiment with NCI-H322M lung, 84.7%; with HOP-62 NSCLC, 73.3%; in the experiment on NCI-H460 lung, 11.2%; in the experiment with HOP-92 NSCLC, 77.3%. In addition, the growth in the experiment with NCI-H522 lung is 51.3%; with A549/ATCC NSCLC, 47%; in the experiment on 786-0 renal it was 25.2%; with COLO 205 colon, 72.8%; in the experiment on DU-145 prostate, 49.2%; in the experiment on K-562 leukemia, 58.4%. For the same compound, the growth is 63.9% in the experiment on MALME-3M melanoma; 46.7% with MDA-MB-231 breast; 57.9% in the experiment on SF-268 CNS; 67.7% in the experiment on SF-295 CNS; 32.2% in the experiment with SF-539 CNS; 94.7% in the experiment on UACC-257 melanoma.
